Results as given in the supplement of paper PMC10849652.
About 7,900 targets were measured; listed, in parts, are those with a hit and a random draw of the rest. About 0.6% of all pairs of compound and target were hits.

Key:
Test in all cases: log2 fold change, soluble protein after heating vs DMSO (PISA); higher = thermal stabilisation; K562 cells, 10 uM, 30 min; active = over 0.2 and 3.5 SD of the protein, either way, in both replicates (recomputed)
bafetinib = compound: Cc1ccc(NC(=O)c2ccc(CN3CC[C@H](N(C)C)C3)c(C(F)(F)F)c2)cc1Nc1nccc(-c2cncnc2)n1 [bafetinib]
How it was run: (§1)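 Soluble protein was quantified by TMTpro 16plex LC-MS/MS after channel sums were equalised. It was obtained as the supernatant after 21,000xg for 90 min from pooled aliquots of K562 cells (2×10^6 cells/mL, 10 μM compound, 30 min) heated for 3 min across 48°C-58°C and extracted in PBS with 0.5% NP-40 at 4°C. Thermal stability values are relative to control samples and come from duplicates. They are given as log2 fold changes.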

[1] = compound: Cc1cccc(CC(=O)N2CCc3c2ccc(-c2cn(C)c4ncnc(N)c24)c3F)n1
How it was run: as §1

nilotinib = compound: Cc1cn(-c2cc(NC(=O)c3ccc(C)c(Nc4nccc(-c5cccnc5)n4)c3)cc(C(F)(F)F)c2)cn1 [nilotinib]
How it was run: as §1

[2] = compound: Cc1nc(Nc2n[nH]c3c2CN(C(=O)N[C@H](CN(C)C)c2ccccc2)C3(C)C)c2sccc2n1
How it was run: as §1

dasatinib = compound: Cc1nc(Nc2ncc(C(=O)Nc3c(C)cccc3Cl)s2)cc(N2CCN(CCO)CC2)n1 [dasatinib]
How it was run: as §1

[3] = compound: Cc1ncc(-c2ccnc(Nc3ccc(S(C)(=O)=O)cc3)n2)n1C(C)C
How it was run: as §1

[4] = compound: Cn1cc(-c2ccc3c(c2)CCN3C(=O)Cc2cccc(C(F)(F)F)c2)c2c(N)ncnc21
How it was run: as §1

[5] = compound: Cn1cc(-c2ccc3nnc(C(F)(F)c4ccc5ncccc5c4)n3n2)cn1
How it was run: as §1

tipifarnib = compound: Cn1cncc1[C@@](N)(c1ccc(Cl)cc1)c1ccc2c(c1)c(-c1cccc(Cl)c1)cc(=O)n2C [tipifarnib]
How it was run: as §1

mubritinib = compound: FC(F)(F)c1ccc(/C=C/c2nc(COc3ccc(CCCCn4ccnn4)cc3)co2)cc1 [mubritinib]
How it was run: as §1

[6] = compound: NC(=O)Nc1cc(-c2cccc(F)c2)sc1C(=O)N[C@H]1CCCNC1
How it was run: as §1

[7] = compound: NC(=O)c1cnc(N[C@@H]2CCCC[C@@H]2N)nc1Nc1cccc(-n2nccn2)c1
How it was run: as §1

[8] = compound: NC1(c2ccc(-c3nc4ccn5c(=O)[nH]nc5c4cc3-c3ccccc3)cc2)CCC1
How it was run: as §1

[9] = compound: NCC(=O)Nc1ccc(-n2nc(C(F)(F)F)cc2-c2ccc3c(ccc4ccccc43)c2)cc1
How it was run: as §1

entinostat = compound: Nc1ccccc1NC(=O)c1ccc(CNC(=O)OCc2cccnc2)cc1 [entinostat]
How it was run: as §1

vorinostat = compound: O=C(CCCCCCC(=O)Nc1ccccc1)NO [vorinostat]
How it was run: as §1

citarinostat = compound: O=C(CCCCCCNC(=O)c1cnc(N(c2ccccc2)c2ccccc2Cl)nc1)NO [citarinostat]
How it was run: as §1

silmitasertib = compound: O=C(O)c1ccc2c(c1)nc(Nc1cccc(Cl)c1)c1ccncc12 [silmitasertib]
How it was run: as §1

[10] = compound: O=C1NC(=O)C(c2cnc3ccccn23)=C1c1cn2c3c(cc(F)cc13)CN(C(=O)N1CCCCC1)CC2
How it was run: as §1

[11] = compound: c1cc(OCCN2CCCCC2)cc(-c2n[nH]c3ccc(-c4nnc[nH]4)cc23)c1
How it was run: as §1

Measured: log2 fold change

PNPLA8 (UniProt Q9NP80)
Chain of UniProt Q9NP80 (Q9NP80 whole entry, looked up): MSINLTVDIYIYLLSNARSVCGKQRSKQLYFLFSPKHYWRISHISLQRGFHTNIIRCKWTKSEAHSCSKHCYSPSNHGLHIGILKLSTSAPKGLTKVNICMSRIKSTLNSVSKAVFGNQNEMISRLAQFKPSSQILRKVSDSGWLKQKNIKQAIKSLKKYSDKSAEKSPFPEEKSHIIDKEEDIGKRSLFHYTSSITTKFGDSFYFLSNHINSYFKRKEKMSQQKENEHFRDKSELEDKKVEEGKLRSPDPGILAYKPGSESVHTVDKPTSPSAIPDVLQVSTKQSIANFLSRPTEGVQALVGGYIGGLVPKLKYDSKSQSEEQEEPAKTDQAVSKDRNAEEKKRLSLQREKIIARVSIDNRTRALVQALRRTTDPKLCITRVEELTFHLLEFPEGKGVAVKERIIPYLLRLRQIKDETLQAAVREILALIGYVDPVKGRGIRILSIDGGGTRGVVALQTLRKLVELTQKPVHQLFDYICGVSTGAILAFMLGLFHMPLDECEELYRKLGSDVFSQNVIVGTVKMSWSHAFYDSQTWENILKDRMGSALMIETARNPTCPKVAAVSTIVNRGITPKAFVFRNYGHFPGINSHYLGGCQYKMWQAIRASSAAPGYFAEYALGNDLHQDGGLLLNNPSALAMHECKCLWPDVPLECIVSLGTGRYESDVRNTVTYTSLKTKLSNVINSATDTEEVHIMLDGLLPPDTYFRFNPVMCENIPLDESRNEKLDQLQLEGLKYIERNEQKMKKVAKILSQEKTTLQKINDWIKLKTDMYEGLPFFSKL
inactive: bafetinib -0.04 | [1] -0.13 | nilotinib 0.036 | [2] -0.026 | dasatinib -0.055 | [3] 0.038 | [4] 0.036 | [5] -0.063 | tipifarnib 0.053 | mubritinib 0.095 | [6] -0.035 | [7] 0.007 | [8] -0.038 | [9] -0.038 | entinostat -0.031 | vorinostat 0.111 | citarinostat 0.049 | silmitasertib -0.036 | [10] -0.017 | [11] -0.052

PIP4K2A (UniProt P48426)
Chain of UniProt P48426 (P48426 whole entry, looked up): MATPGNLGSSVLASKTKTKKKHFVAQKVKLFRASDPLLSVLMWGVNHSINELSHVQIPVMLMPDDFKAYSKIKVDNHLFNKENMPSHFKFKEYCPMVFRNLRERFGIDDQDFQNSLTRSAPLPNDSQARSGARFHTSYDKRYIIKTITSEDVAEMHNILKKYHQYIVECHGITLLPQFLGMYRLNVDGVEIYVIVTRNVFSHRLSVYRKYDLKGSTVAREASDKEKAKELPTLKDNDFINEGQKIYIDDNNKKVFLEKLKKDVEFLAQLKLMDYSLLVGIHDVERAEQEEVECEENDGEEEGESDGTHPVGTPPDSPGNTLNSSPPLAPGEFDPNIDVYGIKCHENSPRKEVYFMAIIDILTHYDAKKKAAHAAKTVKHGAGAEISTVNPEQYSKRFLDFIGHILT
inactive: bafetinib 0.283 | [1] 0.103 | nilotinib 0.077 | [2] 0.065 | dasatinib 0.048 | [4] 0.037 | [5] 0.181 | tipifarnib -0.081 | mubritinib -0.06 | [6] -0.026 | [7] 0.013 | [8] -0.086 | [9] 0.113 | entinostat 0.026 | vorinostat -0.037 | citarinostat 0.004 | silmitasertib 0.259 | [10] 0.057 | [11] -0.057
active: [3] 0.588

POLR2G (UniProt P62487)
inactive: bafetinib -0.048 | [1] -0.038 | nilotinib 0.012 | [2] 0.188 | dasatinib 0.054 | [3] 0.202 | [4] 0.009 | [5] 0.002 | tipifarnib 0 | mubritinib 0.065 | [6] 0.061 | [7] 0.153 | [8] -0.008 | [9] 0.003 | entinostat -0.034 | vorinostat -0.148 | citarinostat -0.009 | silmitasertib 0.004 | [10] 0.009 | [11] -0.037

PRKAR1B (UniProt P31321)
Chain of UniProt P31321 (P31321 whole entry, looked up): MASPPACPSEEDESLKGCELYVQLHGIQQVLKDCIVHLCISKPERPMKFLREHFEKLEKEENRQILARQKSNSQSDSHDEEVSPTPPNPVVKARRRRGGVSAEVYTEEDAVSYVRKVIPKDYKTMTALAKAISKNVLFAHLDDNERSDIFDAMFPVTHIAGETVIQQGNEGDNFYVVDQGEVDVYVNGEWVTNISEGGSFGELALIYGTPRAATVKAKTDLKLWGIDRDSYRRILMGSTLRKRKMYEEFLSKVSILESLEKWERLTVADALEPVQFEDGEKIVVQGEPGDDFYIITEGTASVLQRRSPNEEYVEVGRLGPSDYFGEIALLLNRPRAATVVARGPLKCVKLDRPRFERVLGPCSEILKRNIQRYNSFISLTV
inactive: bafetinib 0.132 | [1] -0.015 | nilotinib 0.062 | [2] 0.012 | dasatinib -0.013 | [3] 0.097 | [4] 0.018 | [5] 0.126 | tipifarnib 0.147 | mubritinib -0.286 | [6] 0.001 | [7] 0.085 | [8] 0.129 | [9] 0.045 | entinostat -0.015 | vorinostat -0.031 | citarinostat 0 | silmitasertib 0.07 | [10] 0.024 | [11] -0.142

PSMD11 (UniProt O00231)
inactive: bafetinib 0.15 | [1] 0.042 | nilotinib 0.054 | [2] 0.068 | dasatinib -0.004 | [3] -0.014 | [4] -0.074 | [5] -0.043 | tipifarnib -0.021 | mubritinib -0.054 | [6] 0.048 | [7] 0.04 | [8] -0.016 | [9] 0.061 | entinostat -0.012 | vorinostat 0.027 | citarinostat -0.001 | silmitasertib -0.028 | [10] 0.071 | [11] -0.092

PRKCQ (UniProt Q04759)
Chain of UniProt Q04759 (Q04759 whole entry, looked up): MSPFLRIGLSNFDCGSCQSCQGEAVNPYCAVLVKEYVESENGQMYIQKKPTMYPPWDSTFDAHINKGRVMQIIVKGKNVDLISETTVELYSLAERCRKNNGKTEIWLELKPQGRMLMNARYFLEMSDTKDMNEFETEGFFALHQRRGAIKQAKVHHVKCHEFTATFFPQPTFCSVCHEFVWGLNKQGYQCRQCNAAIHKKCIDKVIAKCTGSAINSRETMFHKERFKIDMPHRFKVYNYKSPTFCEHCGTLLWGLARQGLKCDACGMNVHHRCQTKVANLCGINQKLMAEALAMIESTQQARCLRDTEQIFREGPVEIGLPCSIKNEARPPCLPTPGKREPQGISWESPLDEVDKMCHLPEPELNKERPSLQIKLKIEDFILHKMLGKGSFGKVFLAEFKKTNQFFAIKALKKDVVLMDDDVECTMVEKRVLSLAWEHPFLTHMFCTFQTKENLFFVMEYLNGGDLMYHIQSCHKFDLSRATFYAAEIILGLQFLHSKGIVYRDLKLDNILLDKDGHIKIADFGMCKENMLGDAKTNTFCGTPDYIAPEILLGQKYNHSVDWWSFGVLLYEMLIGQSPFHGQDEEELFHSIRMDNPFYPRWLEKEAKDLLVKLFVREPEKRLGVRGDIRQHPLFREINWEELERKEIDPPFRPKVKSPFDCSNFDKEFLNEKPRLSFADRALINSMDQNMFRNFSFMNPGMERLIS
inactive: bafetinib -0.027 | [1] 0.024 | nilotinib -0.051 | dasatinib -0.171 | [3] 0.003 | [4] 0.069 | [5] 0.031 | tipifarnib -0.134 | mubritinib 0.12 | [7] -0.135 | [8] -0.198 | [9] -0.052 | entinostat 0.002 | vorinostat 0.035 | citarinostat 0.001 | silmitasertib 0.002 | [10] -0.021 | [11] -0.187
active: [2] -0.821 | [6] -0.337

PDLIM7 (UniProt Q9NR12)
Chain of UniProt Q9NR12 (Q9NR12 whole entry, looked up): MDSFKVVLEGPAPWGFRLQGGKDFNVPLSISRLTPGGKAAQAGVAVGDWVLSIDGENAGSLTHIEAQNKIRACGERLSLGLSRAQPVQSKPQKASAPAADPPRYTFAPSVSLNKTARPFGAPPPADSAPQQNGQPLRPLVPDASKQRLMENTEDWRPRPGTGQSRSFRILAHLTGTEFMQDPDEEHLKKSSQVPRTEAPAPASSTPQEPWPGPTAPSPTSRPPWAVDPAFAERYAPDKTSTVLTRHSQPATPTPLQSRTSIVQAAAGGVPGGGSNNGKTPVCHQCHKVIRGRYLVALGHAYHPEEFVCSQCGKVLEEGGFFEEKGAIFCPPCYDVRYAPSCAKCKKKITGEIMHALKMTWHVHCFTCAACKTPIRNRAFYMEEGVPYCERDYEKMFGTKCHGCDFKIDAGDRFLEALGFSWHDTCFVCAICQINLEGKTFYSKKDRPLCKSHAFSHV
inactive: bafetinib -0.01 | [1] 0.107 | nilotinib 0 | [2] -0.078 | dasatinib -0.036 | [3] -0.01 | [4] 0.006 | [5] -0.048 | tipifarnib -0.091 | mubritinib -0.042 | [6] 0.003 | [7] 0.009 | [8] 0.043 | [9] -0.042 | entinostat 0.011 | vorinostat 0.082 | citarinostat 0.037 | silmitasertib -0.017 | [10] 0.021 | [11] -0.026

PITRM1 isoform 2 (UniProt Q5JRX3)
inactive: bafetinib -0.052 | [1] -0.039 | nilotinib -0.108 | [2] 0.01 | dasatinib -0.132 | [3] -0.088 | [4] 0.119 | [5] -0.004 | tipifarnib 0.003 | mubritinib 0.005 | [6] 0.116 | [7] -0.077 | [8] -0.051 | [9] -0.061 | entinostat 0.097 | vorinostat 0.089 | citarinostat 0.104 | silmitasertib -0.045 | [10] 0.05 | [11] 0.096

PSMC4 (UniProt P43686)
Chain of UniProt P43686 (P43686 whole entry, looked up): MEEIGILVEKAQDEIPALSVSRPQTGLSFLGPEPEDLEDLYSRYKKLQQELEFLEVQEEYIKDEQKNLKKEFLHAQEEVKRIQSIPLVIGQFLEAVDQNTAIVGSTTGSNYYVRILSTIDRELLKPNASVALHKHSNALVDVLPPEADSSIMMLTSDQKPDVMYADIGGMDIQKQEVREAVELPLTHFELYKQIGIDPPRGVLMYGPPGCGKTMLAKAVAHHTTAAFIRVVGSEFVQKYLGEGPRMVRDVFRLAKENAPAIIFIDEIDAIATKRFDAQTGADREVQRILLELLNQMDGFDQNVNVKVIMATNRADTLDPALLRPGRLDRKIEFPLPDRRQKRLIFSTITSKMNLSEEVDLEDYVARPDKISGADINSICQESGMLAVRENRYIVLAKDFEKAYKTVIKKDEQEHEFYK
inactive: bafetinib 0.087 | [1] 0 | nilotinib -0.013 | [2] 0.05 | dasatinib 0.052 | [3] -0.019 | [4] -0.128 | [5] -0.037 | tipifarnib 0.117 | mubritinib -0.012 | [6] 0.018 | [7] -0.016 | [8] 0.028 | [9] 0.027 | entinostat -0.023 | vorinostat -0.023 | citarinostat -0.015 | silmitasertib -0.015 | [10] 0.043 | [11] -0.051

PTMA (UniProt P06454)
Chain of UniProt P06454 (P06454 whole entry, looked up): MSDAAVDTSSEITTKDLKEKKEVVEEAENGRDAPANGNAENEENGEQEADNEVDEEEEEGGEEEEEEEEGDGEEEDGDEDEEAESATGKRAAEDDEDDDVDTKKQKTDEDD
active: silmitasertib -0.628
inactive: bafetinib -0.076 | [1] -0.047 | nilotinib 0.023 | [2] 0.001 | dasatinib -0.01 | [3] -0.031 | [4] 0.177 | [5] -0.147 | tipifarnib -0.02 | mubritinib 0.109 | [6] 0.279 | [7] 0.2 | [8] 0.217 | [9] 0.157 | entinostat 0.052 | vorinostat -0.026 | citarinostat -0.018 | [10] 0.021 | [11] 0.099

PPP6R1 (UniProt Q9UPN7)
inactive: bafetinib -0.024 | [1] 0.022 | nilotinib 0.003 | [2] -0.031 | dasatinib -0.02 | [3] -0.008 | [4] 0.003 | [5] 0.02 | tipifarnib 0.01 | mubritinib 0.043 | [6] 0.023 | [7] -0.066 | [8] -0.09 | [9] 0.011 | entinostat -0.018 | vorinostat 0.023 | citarinostat 0.054 | silmitasertib 0.013 | [10] -0.055 | [11] -0.05

PIP4P1 isoform 2 (UniProt Q86T03)
inactive: bafetinib -0.044 | [1] 0.102 | nilotinib 0.031 | [2] -0.004 | dasatinib 0.051 | [3] -0.016 | [4] -0.158 | [5] 0.01 | tipifarnib 0.112 | mubritinib -0.037 | [6] 0.012 | [7] 0.086 | [8] -0.326 | [9] 0.095 | entinostat 0.042 | vorinostat -0.019 | citarinostat 0.01 | silmitasertib 0.054 | [10] 0.043 | [11] -0.031

PISD (UniProt Q9UG56)
Chain of UniProt Q9UG56 (Q9UG56 whole entry, looked up): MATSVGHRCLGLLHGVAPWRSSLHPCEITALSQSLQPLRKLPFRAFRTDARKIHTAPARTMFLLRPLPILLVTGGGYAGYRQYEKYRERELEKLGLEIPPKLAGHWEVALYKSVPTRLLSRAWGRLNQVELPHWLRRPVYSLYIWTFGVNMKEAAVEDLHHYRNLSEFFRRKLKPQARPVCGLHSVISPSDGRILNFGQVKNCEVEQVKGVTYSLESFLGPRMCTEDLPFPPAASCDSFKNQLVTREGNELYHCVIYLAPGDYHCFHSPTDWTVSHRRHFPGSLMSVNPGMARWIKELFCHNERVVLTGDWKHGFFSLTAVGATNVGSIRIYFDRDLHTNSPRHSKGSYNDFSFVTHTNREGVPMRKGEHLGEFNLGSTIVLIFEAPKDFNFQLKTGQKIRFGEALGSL
inactive: bafetinib -0.042 | [1] -0.007 | nilotinib -0.053 | [2] -0.003 | dasatinib -0.029 | [3] 0.105 | [4] -0.068 | [5] -0.02 | tipifarnib -0.005 | mubritinib 0.103 | [6] 0.023 | [7] 0.019 | [8] -0.009 | [9] 0.045 | entinostat -0.047 | vorinostat 0.069 | citarinostat 0.035 | silmitasertib -0.019 | [10] -0.097 | [11] -0.006

POLD1 (UniProt P28340)
Chain of UniProt P28340 (P28340 whole entry, looked up): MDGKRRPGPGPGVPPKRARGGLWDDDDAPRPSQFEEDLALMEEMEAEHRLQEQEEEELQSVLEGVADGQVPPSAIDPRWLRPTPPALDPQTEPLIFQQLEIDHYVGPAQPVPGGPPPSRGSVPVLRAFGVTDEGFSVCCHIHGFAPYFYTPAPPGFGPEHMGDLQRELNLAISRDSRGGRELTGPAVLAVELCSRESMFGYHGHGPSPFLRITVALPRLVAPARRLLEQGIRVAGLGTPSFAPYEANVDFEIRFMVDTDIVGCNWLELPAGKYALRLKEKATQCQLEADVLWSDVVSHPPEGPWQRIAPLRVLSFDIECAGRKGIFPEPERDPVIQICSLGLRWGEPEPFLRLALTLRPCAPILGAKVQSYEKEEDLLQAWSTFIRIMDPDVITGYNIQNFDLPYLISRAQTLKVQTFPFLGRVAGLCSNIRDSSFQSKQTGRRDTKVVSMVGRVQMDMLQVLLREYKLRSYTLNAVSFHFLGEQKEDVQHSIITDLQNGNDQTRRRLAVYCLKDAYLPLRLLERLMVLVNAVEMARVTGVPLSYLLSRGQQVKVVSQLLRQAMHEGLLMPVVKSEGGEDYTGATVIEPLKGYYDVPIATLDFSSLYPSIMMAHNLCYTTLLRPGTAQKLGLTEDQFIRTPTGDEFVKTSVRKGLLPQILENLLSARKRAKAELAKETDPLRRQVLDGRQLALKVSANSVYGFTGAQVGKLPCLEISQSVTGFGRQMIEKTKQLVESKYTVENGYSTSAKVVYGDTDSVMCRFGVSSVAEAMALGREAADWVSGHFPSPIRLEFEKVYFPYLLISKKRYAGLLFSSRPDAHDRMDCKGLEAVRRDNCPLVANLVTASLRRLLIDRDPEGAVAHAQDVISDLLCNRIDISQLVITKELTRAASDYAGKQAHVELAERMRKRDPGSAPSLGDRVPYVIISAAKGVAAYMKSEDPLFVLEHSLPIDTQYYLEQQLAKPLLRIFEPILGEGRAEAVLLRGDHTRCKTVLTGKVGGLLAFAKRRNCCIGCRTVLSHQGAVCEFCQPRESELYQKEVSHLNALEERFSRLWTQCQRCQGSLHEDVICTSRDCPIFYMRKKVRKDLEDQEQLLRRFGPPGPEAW
inactive: bafetinib -0.055 | [1] 0.023 | nilotinib -0.03 | [2] -0.006 | dasatinib -0.049 | [3] -0.052 | [4] 0.063 | [5] 0.01 | tipifarnib -0.066 | mubritinib 0.006 | [6] -0.01 | [7] -0.027 | [8] -0.095 | [9] -0.007 | entinostat 0.005 | vorinostat -0.098 | citarinostat 0.117 | silmitasertib 0.03 | [10] -0.122 | [11] -0.011

PLD3 (UniProt Q8IV08)
active: bafetinib -0.308
inactive: [1] -0.007 | nilotinib -0.043 | [2] 0.064 | dasatinib -0.024 | [3] -0.03 | [4] -0.007 | [5] 0.013 | tipifarnib -0.01 | mubritinib 0.035 | [6] 0.008 | [7] -0.005 | [8] -0.177 | [9] -0.051 | entinostat 0.009 | vorinostat 0.022 | citarinostat 0.034 | silmitasertib 0.006 | [10] 0.024 | [11] 0.067
